# The list is not random: actives were taken first. Their share in the collection is about 17%.
# HT1080 IDH1KD tx: toxicity to HT-1080 IDH1 knockdown cells (counter line) | HT-1080 IDH1 knockdown viability, ATP luminescence, 48 h | Potency, µM (highest dose often 46.1 µM), inactives show top-dose activity, negative = toxicity, hits mostly cytotoxic | 2% of 360,000 active;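 note: 0% = DMSO wells and -100% = cell-free medium wells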
#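 HT-1080-IDH1KD cells (IDH1 knocked down), 750/well in RPMI with 5% FBS, treated with compound 48 h at 37 degrees C. Viability by CellTiter-Glo luminescence, normalised to DMSO and no-cell wells; concentration-response curves classed.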
# TDP1 cell CPT: DT40-hTDP1 cell growth loss with CPT; chicken DT40 Tdp1-/-;hTDP1 cells + 20 nM CPT, ATP luminescence, 48 h; Potency, µM (titrated, usually from 46.2 µM), for the others: at the top dose activity change, negative = growth inhibition, actives largely listed as inhibitors; 12% of 420,000 active; note: % is set by controls: 0 for no effect and ±100 for the full control effect; nearly all actives have a fitted effect of over 55% in size
#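 Chicken DT40 Tdp1-/- cells complemented with human TDP1, 400 cells/well, exposed to compounds plus 20 nM camptothecin for at least 48 h at 37 C; viability read as ATP content by CellTiter-Glo luminescence.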
# HepG2 tox: kills HepG2 cells in TGF-b inhibitor counter-screen; Potency, µM (highest dose often 46.1 µM), without a hit: top-dose activity change, negative = cytotoxicity, usual class: cytotoxic; 0.76% of 410,000 active; AID 588856; HepG2 CAGA-GFP viability, ATP luminescence, 18 h
#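 HepG2 CAGA-GFP cells (1000/well, DMEM with 1% FBS) received compound, then TGF-beta at 500 pg/mL final, and were incubated 18 hours at 37 degrees C. Viability was read by CellTiter-Glo luminescence. Media-only wells were set as complete cell-killing and DMSO as no toxicity.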
# TDP1 cell noCPT: qHTS for Inhibitors of human tyrosyl-DNA phosphodiesterase 1 (TDP1): qHTS in cells in absence of CPT; Potency, µM (titrated, usually from 46.2 µM), inactives show top-dose activity change, negative = growth inhibition, hits mostly inhibitors; DT40 Tdp1-/- hTDP1 cells, no CPT, ATP luminescence, 48 h; 15% of 420,000 active; note: % is set by controls: 0 for no effect and ±100 for the full control effect; nearly all actives have a fitted effect of over 55% in size
#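 Seeded 400 DT40-hTDP1 cells/well (vehicle DMSO, no 20 nM CPT); pinned compounds; ≥48 hr at 37 °C; CellTiter-Glo luminescence as viability measure.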
# HT1080-NT tox: kills 2HG-producing HT-1080-NT fibrosarcoma cells; HT-1080-NT fibrosarcoma viability, CellTiter-Glo ATP luminescence, 48 h; Potency, µM (top dose mostly 46.1 µM), inactives show top-dose activity, negative = less viability, most hits filed as cytotoxic; 1.6% of 360,000 active; AID 686970;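 note: NT is the 2HG producing partner of a matched IDH1 knockdown line; 0% = DMSO-treated cells and -100% = media-only wells without cells; nearly all actives have a fitted effect of over 55% in size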
#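 Viability of the 2HG-overproducing fibrosarcoma line after 48 hours of compound exposure at 37 degrees C was determined by luminescence with CellTiter-Glo, and concentration-effect curves were then fitted and categorized.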
# TGFb inhibitor: TGF-b pathway inhibition; 1.2% of 410,000 active; Potency, µM (series often up to 46.1 µM), without a hit: at the highest dose activity, negative = inhibition, most hits filed as inhibitors; HepG2 CAGA-GFP TGF-b/SMAD3 reporter, GFP fluorescence, 18 h; TGF-beta stimulated, 500 pg/mL final; note: % is set by controls: 0 for no effect and ±100 for the full control effect; nearly all actives have a fitted effect of over 65% in size
#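 First, reporter cells (HEPG2 CAGA-GFP) rested 2 h at 37 degrees C. Next, compounds were pinned in and TGF-beta added to 500 pg/mL final. After 18 h, GFP was imaged per cell and summed per well.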
# An asterisk follows results filed as active; ? = inconclusive; . = not tested or not shown. Calls come from the whole dose curve; as a rule, active = well fitted curve in the direction sought with a large enough effect; inconclusive = small, poorly fitted or top-dose-only effect, or another doubt; inactive = no such curve, though single readings can be large; an effect the other way counts as inactive or inconclusive. Potency is the fitted concentration of half-maximal effect.
SMILES,HT1080 IDH1KD tx,TDP1 cell CPT,HepG2 tox,TDP1 cell noCPT,HT1080-NT tox,TGFb inhibitor
CC(NC(=O)Cn1cccc1C(=O)c1ccccc1)c1ccccc1 (centres undefined),-1%,13µM*,3%,?,3%,1%
COc1ccc(CN2CSC(=S)N(Cc3ccc(OC)cc3)C2)cc1,0%,4.6µM*,13µM*,15µM*,-3%,?
CCCN(CCC)CCCNC(=O)Cn1ncc2c3ccccc3n(Cc3ccccc3F)c2c1=O,.,16µM*,-22%,23µM*,.,-16%
CCN(CC(=O)Nc1ccccc1OC)Cc1csc(CC(=O)Nc2ccc(C)cc2)n1,-8%,26µM*,-1%,16µM*,-17%,-8%
Clc1ccc2nc(C3CCN(Cc4nnnn4C4CCCCC4)CC3)[nH]c2c1,-18%,?,-25%,?,-10%,-2%
Cc1ccc(-c2cc(C(=O)N3CCN(S(=O)(=O)c4ccc(Br)s4)CC3)[nH]n2)cc1C,.,15µM*,-26%,13µM*,.,0%
O=C1C=C(O)c2[nH]c(=O)ccc2C1=O,15%,-17%,-2%,-14%,0%,0%
COc1ccc(-c2nc(CCNC(=O)c3cccs3)cs2)cc1,1%,16µM*,-10%,21µM*,7%,?
CN1CCN(/N=C/c2ccc(N(C)c3ccccc3)cc2)CC1,14%,0%,-2%,-12%,-1%,-8%
CCCCn1cnc2c(c(CC#N)nn2-c2ccccc2)c1=N,3%,-4%,-3%,0%,0%,17%
O=C(COC(=O)c1ccccc1)NC1CCCC1,25%,12%,1%,-12%,25%,-2%
C=CCN1c2ccccc2[C@]23C[C@@H](C(=O)OC)N(C(=O)c4ccc(Br)cc4)C2=NC(C(=O)OC)=C(C(=O)OC)[C@H]13,?,?,-29%,?,18µM*,20µM*
CN(C)c1ncc2ncc(=O)n(C)c2n1,.,1%,.,-28%,.,.
COc1cc(OC)c(NC(=O)Nc2cccc(OCc3cc(=O)n4ccccc4n3)c2)cc1Cl,.,18µM*,-17%,13µM*,.,-29%
COc1cccc(C=NCCCN=Cc2cccc(OC)c2O)c1O,-5%,-6%,-5%,10%,-1%,?
Cn1c(N)c(C(=O)COC(=O)c2cccc(S(=O)(=O)NCc3ccccc3)c2)c(=O)n(C)c1=O,1%,?,-9%,?,-11%,-4%
CCn1c(SCC(=O)NCc2ccc3c(c2)OCO3)nnc1-c1cccs1,0%,-5%,-7%,-36%,4%,1%
Cc1ccc(C(=O)OCc2cc(=O)n3c(C)csc3n2)s1,-3%,-6%,15%,2%,-3%,-1%
Cc1nn(C)c(C)c1CN(C)S(=O)(=O)c1ccc(F)cc1,?,?,-15%,21µM*,-13%,-10%
CC(=O)O[C@@H]1[C@H]2[C@@H](C[C@@H](C)[C@@H]3C=CC(=O)[C@@]13C)OC(=O)[C@@H]2C,-6%,?,-25%,?,2%,-1%
CCOc1ccc(CN2CCN(Cc3[nH]c4ccccc4c3C)CC2CCO)cc1 (centres undefined),-26%,?,-86%,?,-11%,?
